In assay [1] the target is T1, Inhibitor of nuclear factor kappa-B kinase subunit epsilon (Homo sapiens) (UniProt Q14164).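 Further: reported values are averaged percent inhibition figures against human IKKε.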
T1 sequence (whole entry): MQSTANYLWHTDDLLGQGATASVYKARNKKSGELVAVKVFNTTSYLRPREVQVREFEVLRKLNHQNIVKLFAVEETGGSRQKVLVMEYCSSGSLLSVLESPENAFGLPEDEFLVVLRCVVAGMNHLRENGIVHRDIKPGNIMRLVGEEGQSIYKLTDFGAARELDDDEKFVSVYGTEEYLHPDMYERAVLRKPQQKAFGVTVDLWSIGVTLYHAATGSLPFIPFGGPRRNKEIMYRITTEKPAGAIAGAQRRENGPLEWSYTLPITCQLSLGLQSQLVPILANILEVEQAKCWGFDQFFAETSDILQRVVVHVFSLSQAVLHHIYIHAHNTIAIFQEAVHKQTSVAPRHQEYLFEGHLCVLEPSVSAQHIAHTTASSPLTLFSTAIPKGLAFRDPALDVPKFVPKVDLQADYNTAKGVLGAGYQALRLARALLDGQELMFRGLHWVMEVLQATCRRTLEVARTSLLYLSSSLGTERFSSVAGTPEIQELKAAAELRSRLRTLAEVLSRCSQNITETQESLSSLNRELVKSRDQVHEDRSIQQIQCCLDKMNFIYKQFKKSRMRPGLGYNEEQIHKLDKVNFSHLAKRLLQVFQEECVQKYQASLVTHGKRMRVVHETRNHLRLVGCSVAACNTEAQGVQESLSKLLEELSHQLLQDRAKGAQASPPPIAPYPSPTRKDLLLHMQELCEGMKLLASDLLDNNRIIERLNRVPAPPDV
As to conditions: at 1 µM.

Assay [2] addresses T2, Serine/threonine-protein kinase Nek1 (Homo sapiens) (UniProt Q96PY6).
T2 sequence (whole entry): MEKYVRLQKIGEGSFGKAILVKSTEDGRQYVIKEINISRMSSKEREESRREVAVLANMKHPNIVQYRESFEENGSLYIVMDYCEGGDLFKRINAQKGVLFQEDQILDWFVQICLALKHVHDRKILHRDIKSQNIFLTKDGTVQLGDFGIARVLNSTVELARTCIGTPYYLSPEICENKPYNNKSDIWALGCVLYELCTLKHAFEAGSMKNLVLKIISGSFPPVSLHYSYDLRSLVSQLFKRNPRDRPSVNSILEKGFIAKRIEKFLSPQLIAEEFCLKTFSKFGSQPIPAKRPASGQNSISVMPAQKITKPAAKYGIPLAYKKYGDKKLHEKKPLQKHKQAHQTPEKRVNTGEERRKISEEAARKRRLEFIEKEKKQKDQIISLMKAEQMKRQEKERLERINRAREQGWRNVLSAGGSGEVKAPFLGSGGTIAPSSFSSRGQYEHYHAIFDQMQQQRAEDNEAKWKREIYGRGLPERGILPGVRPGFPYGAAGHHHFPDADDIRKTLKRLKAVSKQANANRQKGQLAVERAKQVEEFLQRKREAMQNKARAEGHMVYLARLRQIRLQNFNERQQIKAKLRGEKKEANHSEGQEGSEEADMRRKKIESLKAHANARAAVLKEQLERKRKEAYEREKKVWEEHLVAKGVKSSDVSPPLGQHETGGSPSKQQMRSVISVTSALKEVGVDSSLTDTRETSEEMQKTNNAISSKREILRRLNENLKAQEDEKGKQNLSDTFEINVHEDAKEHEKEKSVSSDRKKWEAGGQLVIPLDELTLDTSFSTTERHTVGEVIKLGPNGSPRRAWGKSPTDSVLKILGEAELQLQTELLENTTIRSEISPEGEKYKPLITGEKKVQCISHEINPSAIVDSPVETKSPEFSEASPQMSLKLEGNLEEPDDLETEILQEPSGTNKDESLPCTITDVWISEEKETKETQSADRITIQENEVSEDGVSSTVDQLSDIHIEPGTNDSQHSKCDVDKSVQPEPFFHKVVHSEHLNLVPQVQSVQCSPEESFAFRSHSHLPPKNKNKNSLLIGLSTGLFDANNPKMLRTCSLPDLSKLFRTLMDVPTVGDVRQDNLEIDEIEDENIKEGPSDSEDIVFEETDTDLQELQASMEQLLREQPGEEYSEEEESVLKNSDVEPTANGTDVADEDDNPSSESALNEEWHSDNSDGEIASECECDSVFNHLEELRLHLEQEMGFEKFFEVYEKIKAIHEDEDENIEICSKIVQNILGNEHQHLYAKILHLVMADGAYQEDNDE
As to conditions: at 0.1 µM.

Assay [3] deals with T2, Serine/threonine-protein kinase Nek1 (Homo sapiens). The settings on record: at 1 µM.
Assay [4] deals with T3, Serine/threonine-protein kinase Nek2 (Homo sapiens) (UniProt P51955).
T3 sequence (whole entry): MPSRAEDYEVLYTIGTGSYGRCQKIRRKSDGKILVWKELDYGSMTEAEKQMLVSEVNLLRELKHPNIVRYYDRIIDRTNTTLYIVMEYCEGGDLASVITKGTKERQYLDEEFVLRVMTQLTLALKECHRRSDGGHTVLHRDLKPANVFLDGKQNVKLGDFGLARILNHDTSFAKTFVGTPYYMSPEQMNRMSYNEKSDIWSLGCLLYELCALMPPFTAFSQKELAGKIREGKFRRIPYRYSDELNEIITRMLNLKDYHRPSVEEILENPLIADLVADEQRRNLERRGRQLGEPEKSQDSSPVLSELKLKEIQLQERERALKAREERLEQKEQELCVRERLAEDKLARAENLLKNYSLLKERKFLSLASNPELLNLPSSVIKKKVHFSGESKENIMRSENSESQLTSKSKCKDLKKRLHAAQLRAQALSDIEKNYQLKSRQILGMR
As to conditions: at 0.1 µM.

Assay [5] concerns the target T3, Serine/threonine-protein kinase Nek2 (Homo sapiens). As to conditions: at 1 µM.
For assay [6], the target named is Serine/threonine-protein kinase Nek6 (Homo sapiens) (UniProt Q9HC98). As to conditions: at 0.1 µM.
Sequence of Serine/threonine-protein kinase Nek6 (Homo sapiens) (Q9HC98 whole entry): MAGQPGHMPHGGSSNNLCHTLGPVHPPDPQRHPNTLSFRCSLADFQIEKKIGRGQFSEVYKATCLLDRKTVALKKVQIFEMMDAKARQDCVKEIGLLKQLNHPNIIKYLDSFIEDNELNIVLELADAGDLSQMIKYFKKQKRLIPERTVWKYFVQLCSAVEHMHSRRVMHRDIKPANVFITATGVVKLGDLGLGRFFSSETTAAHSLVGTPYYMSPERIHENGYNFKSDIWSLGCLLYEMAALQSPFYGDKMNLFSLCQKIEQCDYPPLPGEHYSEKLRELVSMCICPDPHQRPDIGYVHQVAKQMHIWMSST
Assay [7] shares this target. The settings on record: at 1 µM.
The target in assay [8] is Serine/threonine-protein kinase Nek7 (Homo sapiens) (UniProt Q8TDX7). The settings on record: at 0.1 µM.
Sequence of Serine/threonine-protein kinase Nek7 (Homo sapiens) (Q8TDX7 whole entry, looked up): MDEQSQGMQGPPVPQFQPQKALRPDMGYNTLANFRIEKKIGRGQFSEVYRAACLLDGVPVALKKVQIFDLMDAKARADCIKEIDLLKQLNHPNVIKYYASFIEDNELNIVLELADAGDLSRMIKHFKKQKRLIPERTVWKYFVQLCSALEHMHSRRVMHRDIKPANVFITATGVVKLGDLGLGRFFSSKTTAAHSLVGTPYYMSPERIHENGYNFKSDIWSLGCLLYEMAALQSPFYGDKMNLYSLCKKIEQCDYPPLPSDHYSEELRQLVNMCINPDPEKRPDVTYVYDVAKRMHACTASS
Assay [9] shares this target. The settings on record: at 1 µM.
Assay [10] deals with T4, Serine/threonine-protein kinase Nek9 (Homo sapiens) (UniProt Q8TD19).
T4 sequence (whole entry): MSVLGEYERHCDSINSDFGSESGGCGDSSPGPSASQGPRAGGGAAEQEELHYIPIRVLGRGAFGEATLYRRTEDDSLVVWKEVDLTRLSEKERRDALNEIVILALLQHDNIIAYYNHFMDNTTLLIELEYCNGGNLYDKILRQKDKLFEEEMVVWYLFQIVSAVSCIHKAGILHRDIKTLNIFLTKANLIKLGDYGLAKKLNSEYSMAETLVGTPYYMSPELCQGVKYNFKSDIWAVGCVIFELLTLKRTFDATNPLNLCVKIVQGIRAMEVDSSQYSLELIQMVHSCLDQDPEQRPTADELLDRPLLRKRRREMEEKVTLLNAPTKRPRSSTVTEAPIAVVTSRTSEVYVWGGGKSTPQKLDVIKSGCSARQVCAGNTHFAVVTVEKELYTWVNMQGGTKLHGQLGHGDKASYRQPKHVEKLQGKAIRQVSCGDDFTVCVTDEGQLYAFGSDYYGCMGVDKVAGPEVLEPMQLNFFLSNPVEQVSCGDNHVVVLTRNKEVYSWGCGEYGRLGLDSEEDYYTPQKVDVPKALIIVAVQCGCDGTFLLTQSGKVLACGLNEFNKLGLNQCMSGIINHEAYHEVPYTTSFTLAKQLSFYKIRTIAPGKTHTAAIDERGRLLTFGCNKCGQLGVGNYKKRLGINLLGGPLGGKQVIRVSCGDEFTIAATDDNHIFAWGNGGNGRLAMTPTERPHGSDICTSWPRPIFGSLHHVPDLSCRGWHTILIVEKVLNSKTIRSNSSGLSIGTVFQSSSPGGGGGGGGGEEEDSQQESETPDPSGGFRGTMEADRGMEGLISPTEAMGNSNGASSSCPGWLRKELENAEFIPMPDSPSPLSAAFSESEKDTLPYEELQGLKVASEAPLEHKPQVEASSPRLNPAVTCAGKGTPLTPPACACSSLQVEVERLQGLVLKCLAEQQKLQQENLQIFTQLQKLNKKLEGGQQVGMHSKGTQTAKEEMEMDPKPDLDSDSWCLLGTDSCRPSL
As to conditions: at 0.1 µM.

Assay [11] has as its target T4, Serine/threonine-protein kinase Nek9 (Homo sapiens). The settings on record: at 1 µM.
For assay [12], the target named is Serine/threonine-protein kinase PLK1 (Homo sapiens) (UniProt P53350). As to conditions: at 0.1 µM.
Sequence of Serine/threonine-protein kinase PLK1 (Homo sapiens) (P53350 whole entry): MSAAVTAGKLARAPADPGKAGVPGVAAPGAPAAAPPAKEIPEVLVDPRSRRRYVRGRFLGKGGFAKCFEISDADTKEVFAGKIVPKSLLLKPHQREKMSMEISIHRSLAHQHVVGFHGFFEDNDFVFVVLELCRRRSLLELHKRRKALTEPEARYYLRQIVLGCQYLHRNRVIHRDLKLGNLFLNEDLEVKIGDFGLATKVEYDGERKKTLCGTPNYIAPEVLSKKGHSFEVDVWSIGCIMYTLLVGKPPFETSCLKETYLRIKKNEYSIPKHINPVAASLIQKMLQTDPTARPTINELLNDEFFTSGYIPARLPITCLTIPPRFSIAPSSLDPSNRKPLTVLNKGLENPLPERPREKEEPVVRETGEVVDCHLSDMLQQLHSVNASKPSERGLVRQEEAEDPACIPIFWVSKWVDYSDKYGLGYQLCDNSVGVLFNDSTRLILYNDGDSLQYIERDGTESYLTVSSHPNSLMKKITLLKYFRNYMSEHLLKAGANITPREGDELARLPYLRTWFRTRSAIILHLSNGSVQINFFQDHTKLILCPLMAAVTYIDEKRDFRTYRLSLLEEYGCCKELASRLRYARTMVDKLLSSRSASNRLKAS
Assay [13] shares this target. The settings on record: at 1 µM.
For assay [14], the target named is T5, Dual specificity protein kinase TTK (Homo sapiens) (UniProt P33981).
T5 sequence (whole entry): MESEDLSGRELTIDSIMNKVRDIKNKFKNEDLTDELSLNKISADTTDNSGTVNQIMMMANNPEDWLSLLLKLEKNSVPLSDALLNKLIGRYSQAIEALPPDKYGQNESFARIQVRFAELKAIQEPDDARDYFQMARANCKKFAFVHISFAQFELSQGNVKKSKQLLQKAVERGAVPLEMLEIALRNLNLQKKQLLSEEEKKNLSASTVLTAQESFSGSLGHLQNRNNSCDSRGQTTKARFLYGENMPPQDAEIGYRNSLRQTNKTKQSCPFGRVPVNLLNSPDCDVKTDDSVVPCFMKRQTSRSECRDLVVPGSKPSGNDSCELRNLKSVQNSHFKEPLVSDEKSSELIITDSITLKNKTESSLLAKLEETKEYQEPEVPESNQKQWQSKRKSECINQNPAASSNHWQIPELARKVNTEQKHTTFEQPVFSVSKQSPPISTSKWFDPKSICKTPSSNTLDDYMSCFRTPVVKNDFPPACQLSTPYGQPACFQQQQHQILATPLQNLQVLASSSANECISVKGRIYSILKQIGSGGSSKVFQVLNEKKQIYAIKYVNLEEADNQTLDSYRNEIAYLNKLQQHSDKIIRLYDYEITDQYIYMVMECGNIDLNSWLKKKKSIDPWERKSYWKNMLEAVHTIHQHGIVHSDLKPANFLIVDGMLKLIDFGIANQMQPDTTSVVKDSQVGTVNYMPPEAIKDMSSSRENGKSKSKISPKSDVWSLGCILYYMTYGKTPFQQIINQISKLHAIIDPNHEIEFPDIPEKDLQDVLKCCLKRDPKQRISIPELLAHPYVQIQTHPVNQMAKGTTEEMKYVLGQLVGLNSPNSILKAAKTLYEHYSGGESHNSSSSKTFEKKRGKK
The settings on record: at 0.1 µM.

Assay [15] concerns T6, Receptor-type tyrosine-protein kinase FLT3 (Homo sapiens), P36888 [D835Y].
T6 sequence (whole entry): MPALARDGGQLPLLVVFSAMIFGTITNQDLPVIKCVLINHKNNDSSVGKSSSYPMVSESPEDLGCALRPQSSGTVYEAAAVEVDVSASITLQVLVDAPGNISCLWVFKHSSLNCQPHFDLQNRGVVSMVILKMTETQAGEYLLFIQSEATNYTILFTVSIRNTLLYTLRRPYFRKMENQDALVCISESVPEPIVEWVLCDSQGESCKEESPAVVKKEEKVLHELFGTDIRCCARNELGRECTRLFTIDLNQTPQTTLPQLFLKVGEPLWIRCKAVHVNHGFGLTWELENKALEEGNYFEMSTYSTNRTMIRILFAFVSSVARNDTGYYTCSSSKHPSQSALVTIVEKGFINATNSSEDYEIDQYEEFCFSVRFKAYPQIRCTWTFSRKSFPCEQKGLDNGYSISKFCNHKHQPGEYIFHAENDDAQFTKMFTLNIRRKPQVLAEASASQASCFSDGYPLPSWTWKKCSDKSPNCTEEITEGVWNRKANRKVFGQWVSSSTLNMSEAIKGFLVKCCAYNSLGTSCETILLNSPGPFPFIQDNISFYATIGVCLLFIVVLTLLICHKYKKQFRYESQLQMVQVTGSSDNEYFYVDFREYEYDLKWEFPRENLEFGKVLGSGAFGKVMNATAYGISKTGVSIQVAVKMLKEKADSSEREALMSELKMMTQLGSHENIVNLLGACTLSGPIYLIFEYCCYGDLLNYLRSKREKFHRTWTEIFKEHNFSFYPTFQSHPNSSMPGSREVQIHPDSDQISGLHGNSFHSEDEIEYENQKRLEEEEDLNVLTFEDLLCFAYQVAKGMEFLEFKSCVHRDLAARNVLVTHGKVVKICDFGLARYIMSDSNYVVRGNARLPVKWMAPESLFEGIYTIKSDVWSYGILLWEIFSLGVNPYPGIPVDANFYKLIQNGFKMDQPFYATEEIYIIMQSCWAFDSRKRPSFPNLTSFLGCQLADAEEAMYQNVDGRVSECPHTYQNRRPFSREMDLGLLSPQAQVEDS
As to conditions: at 1 µM.

The target in assay [16] is Vascular endothelial growth factor receptor 3 (Homo sapiens) (UniProt P35916). As to conditions: at 0.1 µM.
Sequence of Vascular endothelial growth factor receptor 3 (Homo sapiens) (P35916 whole entry): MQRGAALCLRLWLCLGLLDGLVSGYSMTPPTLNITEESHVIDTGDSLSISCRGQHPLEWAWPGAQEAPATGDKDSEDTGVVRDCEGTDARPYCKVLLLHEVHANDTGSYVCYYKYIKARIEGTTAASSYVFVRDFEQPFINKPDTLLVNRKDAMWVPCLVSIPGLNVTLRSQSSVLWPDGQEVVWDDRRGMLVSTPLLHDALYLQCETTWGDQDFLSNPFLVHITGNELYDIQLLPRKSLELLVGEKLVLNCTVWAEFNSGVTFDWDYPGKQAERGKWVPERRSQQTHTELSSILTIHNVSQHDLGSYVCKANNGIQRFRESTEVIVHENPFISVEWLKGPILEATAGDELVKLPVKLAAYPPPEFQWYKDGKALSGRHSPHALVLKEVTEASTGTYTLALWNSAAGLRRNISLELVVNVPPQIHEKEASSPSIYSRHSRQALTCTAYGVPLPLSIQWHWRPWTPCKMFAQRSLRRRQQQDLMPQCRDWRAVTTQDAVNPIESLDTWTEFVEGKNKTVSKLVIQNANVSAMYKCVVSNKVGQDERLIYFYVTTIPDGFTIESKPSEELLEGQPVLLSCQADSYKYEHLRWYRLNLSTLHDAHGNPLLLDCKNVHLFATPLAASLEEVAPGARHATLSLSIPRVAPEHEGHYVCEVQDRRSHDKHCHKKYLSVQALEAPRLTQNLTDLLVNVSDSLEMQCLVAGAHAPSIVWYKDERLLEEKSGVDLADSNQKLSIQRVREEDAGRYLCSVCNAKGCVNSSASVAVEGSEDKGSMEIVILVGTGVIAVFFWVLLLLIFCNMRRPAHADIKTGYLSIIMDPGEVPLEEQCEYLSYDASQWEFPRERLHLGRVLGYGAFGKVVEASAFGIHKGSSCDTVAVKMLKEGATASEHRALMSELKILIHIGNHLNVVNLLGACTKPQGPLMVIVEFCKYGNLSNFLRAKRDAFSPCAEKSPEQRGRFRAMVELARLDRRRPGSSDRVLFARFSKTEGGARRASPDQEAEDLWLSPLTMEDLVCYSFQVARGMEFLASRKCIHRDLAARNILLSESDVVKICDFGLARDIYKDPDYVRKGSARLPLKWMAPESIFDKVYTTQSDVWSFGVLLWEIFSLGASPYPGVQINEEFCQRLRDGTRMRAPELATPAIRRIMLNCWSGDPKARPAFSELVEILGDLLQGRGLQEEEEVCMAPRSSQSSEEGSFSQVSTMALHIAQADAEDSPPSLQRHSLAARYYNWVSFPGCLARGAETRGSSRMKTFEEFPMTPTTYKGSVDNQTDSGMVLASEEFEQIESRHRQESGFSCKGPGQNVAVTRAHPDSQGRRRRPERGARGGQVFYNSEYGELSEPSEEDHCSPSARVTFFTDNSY
The target is the same in assay [17]. As to conditions: at 1 µM.
The target in assay [18] is Macrophage colony-stimulating factor 1 receptor (Homo sapiens) (UniProt P07333). The settings on record: at 0.1 µM.
Sequence of Macrophage colony-stimulating factor 1 receptor (Homo sapiens) (P07333 whole entry): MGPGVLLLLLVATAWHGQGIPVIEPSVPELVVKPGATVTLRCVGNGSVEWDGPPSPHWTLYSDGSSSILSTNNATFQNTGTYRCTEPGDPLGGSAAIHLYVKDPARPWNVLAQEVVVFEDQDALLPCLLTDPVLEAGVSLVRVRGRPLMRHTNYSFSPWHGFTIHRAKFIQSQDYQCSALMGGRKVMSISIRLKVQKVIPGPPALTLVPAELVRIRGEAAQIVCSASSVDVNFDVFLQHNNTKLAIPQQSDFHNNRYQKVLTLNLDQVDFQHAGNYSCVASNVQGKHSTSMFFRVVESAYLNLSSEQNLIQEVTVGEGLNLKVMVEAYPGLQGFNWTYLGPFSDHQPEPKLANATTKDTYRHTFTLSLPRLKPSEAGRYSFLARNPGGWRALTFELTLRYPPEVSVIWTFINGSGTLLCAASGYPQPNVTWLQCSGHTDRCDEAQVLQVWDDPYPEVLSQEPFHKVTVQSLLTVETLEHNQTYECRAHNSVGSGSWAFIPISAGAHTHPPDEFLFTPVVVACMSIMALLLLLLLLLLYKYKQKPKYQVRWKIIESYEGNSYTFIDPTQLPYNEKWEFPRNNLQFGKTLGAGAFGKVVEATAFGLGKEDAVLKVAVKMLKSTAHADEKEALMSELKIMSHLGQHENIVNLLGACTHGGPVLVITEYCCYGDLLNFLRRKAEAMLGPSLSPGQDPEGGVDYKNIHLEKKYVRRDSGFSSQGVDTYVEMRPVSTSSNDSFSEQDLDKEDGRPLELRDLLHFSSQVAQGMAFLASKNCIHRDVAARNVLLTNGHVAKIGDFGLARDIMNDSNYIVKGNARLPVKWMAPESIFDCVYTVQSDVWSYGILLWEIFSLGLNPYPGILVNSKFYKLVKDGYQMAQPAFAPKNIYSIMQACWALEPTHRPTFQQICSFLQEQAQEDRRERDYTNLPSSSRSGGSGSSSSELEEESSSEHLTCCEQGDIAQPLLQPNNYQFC
The target is the same in assay [19]. The settings on record: at 1 µM.
For assay [20], the target named is Tyrosine-protein kinase Fyn (Homo sapiens) (UniProt P06241). As to conditions: at 0.1 µM.
Sequence of Tyrosine-protein kinase Fyn (Homo sapiens) (P06241 2-537 limits assumed): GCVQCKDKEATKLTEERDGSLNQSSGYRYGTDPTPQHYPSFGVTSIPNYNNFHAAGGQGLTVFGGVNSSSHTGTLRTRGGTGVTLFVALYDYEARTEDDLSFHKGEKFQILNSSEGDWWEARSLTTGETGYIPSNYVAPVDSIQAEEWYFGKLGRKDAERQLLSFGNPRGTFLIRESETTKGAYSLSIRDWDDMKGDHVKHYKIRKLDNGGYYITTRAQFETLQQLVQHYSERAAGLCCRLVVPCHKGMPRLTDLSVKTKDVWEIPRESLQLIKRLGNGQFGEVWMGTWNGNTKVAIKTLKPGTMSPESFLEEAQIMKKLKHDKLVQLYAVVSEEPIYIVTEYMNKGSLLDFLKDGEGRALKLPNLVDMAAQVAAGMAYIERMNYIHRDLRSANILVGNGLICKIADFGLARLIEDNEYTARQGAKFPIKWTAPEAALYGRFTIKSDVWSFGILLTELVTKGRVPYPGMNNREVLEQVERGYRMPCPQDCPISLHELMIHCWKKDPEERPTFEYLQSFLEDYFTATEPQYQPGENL

Experimental findings from ChEMBL document CHEMBL1961873, “Compounds: GSK PKIS; Assays: Nanosyn kinase panel” (2012) are described below.

`O=S(=O)(CCOCc1ccc(-c2ccc3ncnc(Nc4ccc(OCc5cccc(F)c5)c(Cl)c4)c3c2)o1)c1ccccc1`: the inhibition is 0.73% in [1]; 1.11% in assay [2]; 1.59% in assay [3]; 3.36% in assay [4]; 2.18% in [5]; 0.77% in assay [6]. Further, the inhibition was found to be 0.7% in assay [7]; 1.66% in [8]; 5.83% in [9]; 5% in [10]; 0.79% in [11]; 2.52% in [12]. In addition, the inhibition in [13] is 2.68%; in [14] it was 6.45%; in [15] it was -7.19%; in assay [16] it was 5.04%; in [17], 14%; in assay [18], -1.86%. Also, the inhibition is 7.49% in assay [19] and 2.16% in assay [20].

For `NC(=O)c1sc(-n2cnc3ccccc32)cc1OCc1ccccc1Br`, the inhibition in assay [1] is 6.21%; in [2] it was 1.75%; in assay [3], 2.24%; in [4], 4.32%; in assay [5], 3.39%; in assay [6] it was -0.26%. Moreover, the inhibition in assay [7] is 2.86%; in assay [8] it was 3.33%; in [9], 9.69%; in [10] it was 8.49%; in assay [11], 23.5%; in assay [12] it was 78.3%. Moreover, the inhibition is 95.3% in assay [13]; 10.6% in [14]; -5.34% in assay [15]; 2.98% in assay [16]; 4.24% in [17]; -0.73% in [18]. For the same compound, the inhibition in [19] is 7.89%; in assay [20], 3.58%.

As usually defined, the inhibition is the change of the read-out against control, counted positive when it falls.
